Compound activity deposited in PubChem by Sanford-Burnham Center for Chemical Genomics.
PPC-1+TRAIL kill: kills PPC-1 cancer cells in the presence of TRAIL; PPC-1 cells + TRAIL, ATPLite viability luminescence; cell killing (% activity), % at 4 µM or 5 µM; 220,000 tested, 0.41% active; AID 1443;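 active = cell killing above 50% in the first pass at 4 µM, then a duplicate retest at 5 µM averaging 50% or more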
SENP8 block-1: inhibitors of human SENP8 protease. Q96LD8. recombinant SENP8, Nedd8 substrate fluorescence. inhibition, % at 20 µM. 360,000 tested, 0.64% active; in the data active = inhibition mostly above about 40%, no sharp cut-off; inactive = mostly below about 27%
Target sequence (Q96LD8 whole entry, looked up): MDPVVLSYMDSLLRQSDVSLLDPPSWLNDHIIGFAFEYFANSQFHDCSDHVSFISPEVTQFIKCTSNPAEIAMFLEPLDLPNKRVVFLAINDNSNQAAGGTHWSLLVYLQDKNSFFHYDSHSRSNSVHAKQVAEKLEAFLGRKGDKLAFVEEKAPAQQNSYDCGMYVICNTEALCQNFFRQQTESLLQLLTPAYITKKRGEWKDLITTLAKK
SENP8 block-2: inhibitors of human SENP8 protease. purified SENP8, Z-RLRGG-aminoluciferin cleavage, luminescence. inhibition, % at 10 µM. 330,000 tested, 1.2% active; in the data active = inhibition above about 50%
SENP6 inh: blocks the human protease SENP6; Recombinant SENP6 catalytic domain, aminoluciferin luminescence; inhibition, % at 10 µM; 330,000 tested, 1.8% active; AID 2599;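 active = inhibition above about 50% at the single tested dose, limit read from the data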
SENP7 inh: inhibitors of human SENP7 protease | Q9BQF6 | recombinant SENP7, Z-RLRGG-aminoluciferin luminescence, 40 min | inhibition, % at 5 µM | 330,000 tested, 1.5% active | AID 434973;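 active = inhibition above about 50% at the single test dose, limit read from the data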
C8 TRAIL sens: caspase-8 TRAIL sensitization; NB7+C8 cells + TRAIL, ATPlite viability luminescence; inhibition (viability loss, TRAIL sensitization), % at 10 µM; 360,000 tested, 1% active;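 active = compounds causing at least 50% loss of cell viability in the single-dose screen, relative to plate controls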
SENP8 conf: confirmation of human SENP8 protease inhibitors; inhibition, % at 12.5 µM; shares compounds with SENP7 inh; Recombinant SENP8, Z-RLRGG-aminoluciferin luminescence, 60 min; 6,200 tested, 40% active;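 active = mean inhibition across replicates above about 50%, limit read from the data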
SENP6 confirm: confirmation of human SENP6 protease inhibitors; inhibition, % at 12.5 µM; 6,200 tested, 58% active; recombinant SENP6, Z-RLRGG-aminoluciferin luminescence; AID 488915; shares compounds with SENP7 inh
SENP7 confirm: confirmation of human SENP7 protease inhibitors. shares compounds with SENP7 inh. recombinant SENP7, Z-RLRGG-aminoluciferin luminescence, 40 min. inhibition, % at 12.5 µM. 6,200 tested, 69% active. AID 488917
Casp3 SENP sel: caspase-3 inhibition (SENP selectivity assay); purified caspase-3, Z-DEVD-aminoluciferin luminescence, 60 min; 6,200 tested, 60% active; inhibition, % at 12.5 µM; shares compounds with SENP7 inh;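 active = mean inhibition above about 50%, limit read from the data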
Target sequence (P42574 28-227 limits assumed): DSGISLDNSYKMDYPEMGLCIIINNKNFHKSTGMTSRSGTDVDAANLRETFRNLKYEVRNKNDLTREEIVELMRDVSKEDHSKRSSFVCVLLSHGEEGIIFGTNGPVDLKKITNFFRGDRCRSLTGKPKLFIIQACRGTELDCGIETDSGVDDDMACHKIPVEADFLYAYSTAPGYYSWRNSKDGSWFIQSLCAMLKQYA
Luc interf: interferes with luciferase luminescence in SENP counter-screen; shares compounds with SENP7 inh; inhibition, % at 12.5 µM; Pre-incubated SENP8/Z-RLRGG-aminoluciferin, luciferase luminescence interference; 6,200 tested, 39% active;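 active = mean inhibition above about 50% when retested at one dose, limit read from the data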
Numbers stand for hits; – = inactive; · = not tested or not shown. The list is not random: actives were taken first. Their share in the collection is about 3%.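 The calls were made as follows, unless noted: active = mean inhibition above about 50% in the one-dose retest (limit read from the data); inactive = the rest.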

SMILES	PPC-1+TRAIL kill	SENP8 block-1	SENP8 block-2	SENP6 inh	SENP7 inh	C8 TRAIL sens	SENP8 conf	SENP6 confirm	SENP7 confirm	Casp3 SENP sel	Luc interf
C=CCN(c1ccc(C(=O)NCCSc2ccccc2)cc1)S(C)(=O)=O	·	–	–	–	–	–	·	·	·	·	·
Cc1c(C(=O)NCC2CCCO2)oc2c(Cl)cccc12 (centres undefined)	·	–	–	–	–	–	·	·	·	·	·
CC(=O)Nc1ccc2c(c1)OCCO2	–	–	–	–	–	–	·	·	·	·	·
O=C(Nc1cccc(O)c1)c1c(O)c2ccccc2[nH]c1=O	·	–	62	–	86	–	–	50	78	57	–
CC(=O)N1N=C(c2ccc(C)cc2)OC1c1ccc(C(C)C)cc1 (centres undefined)	–	–	–	66	66	–	–	–	–	–	–
O=C(Nc1ccc(CN2CCCCC2)cc1)Nc1ccccc1Cl	–	–	–	–	–	–	·	·	·	·	·
COCCCNc1ccn2nc(-c3cccc(Cl)c3)cc2n1	·	–	·	·	·	–	·	·	·	·	·
CCCOc1cccc(C(=O)Nc2cccc(NC(=O)c3ccco3)c2)c1	–	–	–	–	–	–	·	·	·	·	·
Fc1ccccc1-c1nc(-c2ccncc2)no1	·	–	77.2	84.9	84.2	–	81.9	83.7	97.9	89.9	71.9
COc1ccccc1OCC(=O)NNC(=O)C1CCN(c2ncnc3sc(C)c(C)c23)CC1	·	–	–	–	–	–	·	·	·	·	·
CCOc1ccc(N=Nc2c(=O)[nH]n3c(=O)cc(C)[nH]c23)cc1	–	–	92	96	95	–	97	98	102	98	93
CCOc1ccc(C2NCCc3cc(OC)c(OC)cc32)cc1OC (centres undefined)	·	–	–	–	–	–	·	·	·	·	·
O=C(O)c1ccc(-c2ccc(OS(=O)(=O)c3ccccc3F)cc2)cc1	·	–	–	57	–	–	–	–	60	–	–
O=C(Nc1ccc(N=Nc2ccccc2)cc1)c1ccc(Cl)cc1Cl	–	–	–	–	–	–	·	·	·	·	·
O=C(COC(=O)c1ccc([N+](=O)[O-])s1)NCc1ccc(F)cc1	–	–	67	76	52	–	–	85	–	–	–
COc1cc(OC)c(C2CC(=O)N3CN(c4ccccc4)CSC3=C2C#N)cc1OC (centres undefined)	–	–	–	–	–	–	·	·	·	·	·
COc1ccc(C(=O)c2c(C(F)(F)F)oc3c2C(=O)c2ccccc2C3=O)cc1OC	–	63.4	60.4	58.4	–	94.6	–	78.8	–	77.5	–
N#Cc1ccsc1NC(=O)c1cccc([N+](=O)[O-])c1	–	–	–	–	–	–	·	·	·	·	·
CCCOc1cccc(C(=O)Nc2ccc3c(c2)OCCO3)c1	·	–	53	77	66	52	69	67	86	59	55
Cc1ccc(CC(=O)Nc2ncc([N+](=O)[O-])s2)cc1	–	–	87.5	90.7	63.5	–	93.0	92.8	99.1	91.0	55.2
Cc1ccc(C(=O)Nc2scc(-c3ccccc3)c2C(=O)O)cc1	·	–	92.5	94.4	70.0	–	–	96.9	101.9	95.0	95.1
Cc1cccc(-n2nc(C)cc2N)c1	–	–	–	–	–	–	·	·	·	·	·
Cc1nnc(-c2ccccc2)o1	–	–	–	–	–	–	·	·	·	·	·
CC(=O)Nc1ccc(NS(=O)(=O)c2ccccc2)c2ccccc12	·	–	–	–	–	–	·	·	·	·	·
COc1cccc(-c2noc(-c3cccs3)n2)c1	–	–	87.7	92.3	93.6	–	–	94.7	101.5	87.7	85.4
SMILES	PPC-1+TRAIL kill	SENP8 block-1	SENP8 block-2	SENP6 inh	SENP7 inh	C8 TRAIL sens	SENP8 conf	SENP6 confirm	SENP7 confirm	Casp3 SENP sel	Luc interf
O=C(Nc1ncc([N+](=O)[O-])s1)c1ccccc1Br	·	–	86	90	76	–	91	90	100	94	71
O=C(CCS(=O)(=O)Cc1ccccc1)Nc1ncc([N+](=O)[O-])s1	·	–	84.2	88.2	83.3	–	–	82.9	96.6	71.2	82.2
Cn1cnc(S(=O)(=O)N2CCN(C(c3ccc(F)cc3)c3ccc(F)cc3)CC2)c1	·	–	–	–	–	–	·	·	·	·	·
O=C1/C(=C\c2ccccc2)SC(=S)N1CCC(=O)N1CCCCC1CCO (centres undefined)	·	–	–	–	–	–	·	·	·	·	·
CCCCCC(=O)NNC(=O)Nc1ccccc1	–	–	–	–	–	–	·	·	·	·	·
O=C(NC1=C(Nc2ccc(F)cc2)C(=O)c2ccccc2C1=O)c1ccc(Cl)cc1	–	93	–	63	–	–	–	60	–	–	–
CC(C)c1ccc(C(C)NC(=O)C2CCCC2)cc1 (centres undefined)	·	–	–	–	–	–	·	·	·	·	·
COC(=O)c1nc2n(n1)C(c1ccccc1OC)C1=C(CCCC1=O)N2 (centres undefined)	–	–	–	–	–	–	·	·	·	·	·
CCN(CC)CCN(Cc1cc2cc3c(cc2[nH]c1=O)OCCO3)C(=S)NC	·	–	–	–	–	–	·	·	·	·	·
O=C(COC(=O)c1ccc([N+](=O)[O-])s1)c1ccc[nH]1	·	–	57	–	–	–	–	79	–	–	–
COc1cc(/C=C(\C#N)c2nc3ccccc3[nH]2)ccc1Oc1ccc([N+](=O)[O-])cn1	–	–	–	–	–	–	·	·	·	·	·
C=C[C@](C)(CC[C@@]1(C)C(C)CC(OC2OC(C)C(OC3OC(COC(C)=O)C(O)C(O)C3O)C(O)C2O)[C@@]2(C)C(C)=CCCC12)OC1OC(C)C(O[C@@H]2O[C@@H](C)C(O)C(O)[C@H]2O)C(O)C1O (some centres undefined)	·	–	–	–	–	–	·	·	·	·	·
COc1ccc(C(=O)c2coc3ccc(OC(C)=O)cc23)cc1	·	–	59.5	–	–	–	58.0	55.0	66.1	50.4	–
O=C(Nc1ccc(-c2cn3ccccc3n2)cc1)c1ccco1	73	–	–	71	59	71	59	58	85	79	69
COc1cccc2oc3ccc(C#CC4(N)CCCCC4)cc3c(=O)c12	·	–	–	53.6	–	–	55.4	51.9	81.3	70.2	–
Cc1cccc(OCc2nc3ccccc3n2C)c1	·	–	–	–	–	–	·	·	·	·	·
COc1ccc(/C=N/OCC(=O)Nc2nc3ccccc3s2)cc1OC	–	–	70	87	75	–	–	78	94	64	51
CC(C)N(C(=O)Nc1ccc2nsnc2c1)C(C)C	–	·	97	98	95	·	83	89	75	–	–
